The source made the active and inactive calls. Unless noted, how the calls were made is not given here.

In PubChem BioAssay one finds z-score and composite z-score data, which are given here for nine molecules.

Assay [1] in a line: HepG2 liver cancer cell viability effects, profiling panel, resazurin fluorescence, 24 h, PK04 Diversity Set (AID 1172). Particulars: higher = more signal.
A short description of assay [2]: basal S. cerevisiae growth modulation, no modifier, primary screen, OD600, strain BY4716, 24 h, basal condition (AID 1173). Particulars: OD600, 24 h, higher = more signal, called active from +8 up or from −8 down.
A short description of assay [3]: MM1S myeloma cell viability, profiling panel, resazurin fluorescence, basal, 24 h, PK04 Diversity Set (AID 1174).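 Further: MM1S multiple myeloma cell line.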 Particulars: higher = more signal, called active from +8 up or from −8 down. A general note: Alamar Blue is a resazurin reagent that responds to reducing activity.
Assay [4] concerns the target Dihydroorotate dehydrogenase (quinone), mitochondrial (Plasmodium falciparum (isolate 3D7)) (UniProt Q08210). Kind of assay: PfDHODH enzyme inhibitors, primary screen, biochemical, C-terminal His tag, absorbance 600 nm (AID 1175).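 Further: recombinant parasite enzyme with a five histidine tag at its C terminus.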 The note with it: DCIP absorbance 600 nm, higher = more signal, called active from +8 up or from −8 down.
Assay [5] in a line: P. aeruginosa biofilm formation inhibitors, primary screen, strain PAO1, LB-PBS medium, absorbance 600 nm (AID 1176). The note with it: P. aeruginosa PAO1 growth/biofilm, A600, 12 h; higher = more signal.
Assay [6] can be described thus: S. cerevisiae RM11-1a growth modifiers, primary screen, strain RM11-1a, OD600, basal, 24 h (AID 1177).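 Further: cultures grown under basal conditions with no added stressor.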 Particulars: OD600, 24 h, higher = more signal, called active from +8 up or from −8 down.
A short description of assay [7]: E. coli acrAB mutant growth effects, primary screen, E. coli filamentation inducers, strain DRC39, OD650, 24 h (AID 1178).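 Further: growth measured as culture turbidity by optical density at 650 nm.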 Particulars: higher = more signal, called active from +8 up or from −8 down.
A short description of assay [8]: E. coli acrAB mutant growth effects, primary screen, E. coli filamentation inducers, strain DRC39, OD650, 48 h (AID 1179).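 Further: screen aims at cell division blockers that make cells filament.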 Particulars: E. coli DRC39 delta-acrAB growth, higher = more signal, called active from +8 up or from −8 down.
Assay [9] can be described thus: RPMI8226 myeloma cell viability, profiling panel, resazurin fluorescence, basal, 24 h, PK04 Diversity Set (AID 1180).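 Further: RPMI8826 multiple myeloma cell line at 5000 cells per well.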 Particulars: higher = more signal.
The target of assay [10] is E3 ubiquitin-protein ligase XIAP (Homo sapiens) (UniProt P98170). The assay can be described thus: XIAP binders, primary screen, biophysical, small-molecule microarray, fluorescence 635 nm (AID 1181).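 Further: score merges 667 nm emission and signal to noise over triplicate slides.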 Particulars: small-molecule microarray binding, higher = more signal.
Sequence of E3 ubiquitin-protein ligase XIAP (Homo sapiens) (P98170 whole entry, looked up): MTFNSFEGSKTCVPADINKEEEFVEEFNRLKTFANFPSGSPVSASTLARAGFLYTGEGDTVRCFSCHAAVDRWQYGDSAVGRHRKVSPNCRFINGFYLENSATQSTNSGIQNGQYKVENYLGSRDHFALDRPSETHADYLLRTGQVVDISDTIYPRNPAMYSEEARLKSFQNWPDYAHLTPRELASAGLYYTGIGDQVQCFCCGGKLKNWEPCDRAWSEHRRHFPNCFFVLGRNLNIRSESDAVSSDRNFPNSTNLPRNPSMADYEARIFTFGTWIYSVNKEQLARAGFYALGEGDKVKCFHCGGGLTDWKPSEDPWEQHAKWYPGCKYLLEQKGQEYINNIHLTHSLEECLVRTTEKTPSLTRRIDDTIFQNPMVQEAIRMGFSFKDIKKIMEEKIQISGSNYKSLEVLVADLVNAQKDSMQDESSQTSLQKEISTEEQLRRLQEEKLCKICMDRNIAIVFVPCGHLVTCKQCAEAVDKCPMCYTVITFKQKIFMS
In assay [11] the test system is XIP peptide (Xip251-270) binding. Kind of assay: small-molecule binders of XIP peptide, primary screen, biochemical, small-molecule microarray, fluorescence 635/667 nm, 0.1 µg/mL protein (AID 1182). The note with it: fluorescent protein binding, 635 nm, higher = more signal, called active from +8 up or from −8 down.
For assay [12], the system named is XIP peptide (Xip251-270). The assay can be described thus: small-molecule binders of XIP peptide, primary screen, biochemical, small-molecule microarray, fluorescence 635/667 nm, 0.5 µg/mL protein (AID 1183). The note with it: small-molecule microarray binding, fluorescence 635 nm; higher = more signal.
Assay [13] can be described thus: Plasmodium falciparum growth inhibition, primary screen, strain 3D7, DAPI fluorescence, 100 nL (AID 1184).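 Further: parasites grown inside human red blood cells in medium with human serum.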 The note with it: P. falciparum 3D7 growth, 3 d, higher = more signal.
The target in assay [14] is Homeobox protein Hox-A13 (Mus musculus) (UniProt Q62424). The assay can be described thus: inhibitors of HoxA13-DNA binding, primary screen, biochemical, fluorescence polarization, labeled oligonucleotide (AID 1185). Particulars: 15 min, higher = more signal, called active from +8 up or from −8 down.
Sequence of Homeobox protein Hox-A13 (Mus musculus) (Q62424 whole entry, looked up): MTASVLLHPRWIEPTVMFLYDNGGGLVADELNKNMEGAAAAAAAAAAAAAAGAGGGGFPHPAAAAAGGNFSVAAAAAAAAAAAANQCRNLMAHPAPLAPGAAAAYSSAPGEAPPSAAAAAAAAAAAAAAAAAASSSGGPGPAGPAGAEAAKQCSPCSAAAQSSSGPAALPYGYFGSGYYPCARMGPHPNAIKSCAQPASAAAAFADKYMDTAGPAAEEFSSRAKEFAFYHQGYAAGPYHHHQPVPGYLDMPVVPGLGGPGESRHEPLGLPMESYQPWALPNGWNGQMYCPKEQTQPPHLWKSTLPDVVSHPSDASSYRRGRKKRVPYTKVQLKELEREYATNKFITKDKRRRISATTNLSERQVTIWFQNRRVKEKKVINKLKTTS
Assay [15] is described as follows: inhibitors of hydroxyurea-induced Chk1 phosphorylation, primary screen, imaging, HeLa, phospho-Chk1 antibody, percent positive cells (AID 1186). Particulars: hydroxyurea-induced phospho-Chk1 immunofluorescence imaging, higher = more signal.
Assay [16] in a line: inhibitors of hydroxyurea-induced Chk1 phosphorylation, primary screen, imaging, HeLa, phospho-Chk1 nuclear intensity (AID 1187). Particulars: hydroxyurea-induced phospho-Chk1 immunofluorescence imaging, higher = more signal.

Sequence of Dihydroorotate dehydrogenase (quinone), mitochondrial (Plasmodium falciparum (isolate 3D7)) (Q08210 whole entry, looked up): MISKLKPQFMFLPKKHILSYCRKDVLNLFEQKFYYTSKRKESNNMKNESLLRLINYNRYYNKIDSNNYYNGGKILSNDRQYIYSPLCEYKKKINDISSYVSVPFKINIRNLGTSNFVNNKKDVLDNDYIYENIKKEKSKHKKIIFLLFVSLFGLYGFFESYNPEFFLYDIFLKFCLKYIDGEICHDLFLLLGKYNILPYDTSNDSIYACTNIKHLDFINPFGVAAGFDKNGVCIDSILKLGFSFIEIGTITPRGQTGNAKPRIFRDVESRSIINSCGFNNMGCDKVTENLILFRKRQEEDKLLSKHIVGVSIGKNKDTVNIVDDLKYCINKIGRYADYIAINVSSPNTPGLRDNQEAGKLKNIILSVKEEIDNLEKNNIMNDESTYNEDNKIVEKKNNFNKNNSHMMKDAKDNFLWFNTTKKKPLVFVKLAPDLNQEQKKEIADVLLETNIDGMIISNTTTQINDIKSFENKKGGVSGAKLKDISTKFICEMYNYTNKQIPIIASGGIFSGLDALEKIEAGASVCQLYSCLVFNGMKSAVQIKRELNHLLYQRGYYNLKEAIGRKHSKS

On to `O=C1C[C@@](C(=O)O)(c2ccc([N+](=O)[O-])cc2)[C@@H](c2ccc(CO)cc2I)N1CC12CC3CC(CC(C3)C1)C2`, for which the z-score in assay [1] is -1.79; in assay [2], -4.78 (inactive); in [3] it was -5.9 (inactive); in assay [5] it was 1.34 (inactive); in assay [6] it was -0.326 (inactive); in assay [7], -0.401 (inactive). The z-score in assay [8] was -0.0671 (inactive); in [9] it was -6; in assay [13] it was -1.92; in [14], -5.13 (inactive); in assay [15], 0.288 (inactive); in assay [16], 0.285 (inactive). The composite z-score is -1.49 (inactive) in assay [4], -0.17 in assay [10], 0.862 (inactive) in assay [11] and 0.771 in [12].

`O=S(=O)(NCCCO)c1ccc(Br)cc1`: the z-score in assay [1] is 0.304; in assay [2], -0.476 (inactive); in assay [3], 0.261 (inactive); in assay [5], -0.236 (inactive); in [6], -0.482 (inactive); in assay [7], 1.68 (inactive). Besides, the z-score was 2.3 (inactive) in [8]; 0.461 in assay [9]; 0.327 in [13]; 0.533 (inactive) in assay [14]; -0.868 (inactive) in [15]; -0.953 (inactive) in [16]. Further, the composite z-score in assay [4] was -1.62 (inactive); in assay [10] it was 0.0441; in assay [11], -0.2 (inactive); in [12] it was 0.0425.

Turning to `C=CCC(OC(C)=O)[C@@H]1[C@@H](N(Cc2ccc(-c3ccccc3)cc2)C(=O)c2ccc(C)cc2)c2cc(OCCCO)ccc2N1C(=O)c1ccc2ccccc2n1` (some centres undefined), the z-score in assay [1] is 1.53; in assay [2] it was -0.769 (inactive); in assay [3], 1.3 (inactive); in assay [5] it was 0.833 (inactive); in [6], -1.99 (inactive); in assay [7], 2.06 (inactive). Also, the z-score in assay [8] was 1.82 (inactive); in assay [9], 0.924; in [13] it was -0.62; in assay [14], -1.29 (inactive); in assay [15], -0.641 (inactive); in assay [16], -0.346 (inactive). In addition, the composite z-score is -0.772 (inactive) in assay [4], -0.0663 in [10], -0.218 (inactive) in assay [11] and -0.876 in assay [12].

Turning to `COCCOC(=O)N1C(=O)[C@@]2(c3cc(C#Cc4ccc(OC)cc4)ccc31)[C@H](C(N)=O)[C@H]1C(=O)O[C@H](c3ccccc3)[C@H](c3ccccc3)N1[C@@H]2c1ccc(O)cc1`, the z-score in [1] was -0.0716; in assay [2] it was -0.823 (inactive); in assay [3], 0.277 (inactive); in assay [5] it was 0.886 (inactive); in assay [6] it was -0.0047 (inactive); in [7] it was -0.102 (inactive). The z-score in assay [8] was 0.236 (inactive); in assay [9] it was -0.394; in assay [13] it was -1.69; in assay [14], 2.03 (inactive); in [15], -0.0863 (inactive); in assay [16], 0.243 (inactive). In addition, the composite z-score in [4] is -0.265 (inactive); in [10] it was 0.0849; in assay [11] it was -0.0197 (inactive); in assay [12], 0.0645.

Take `COc1ccc([Si](C)(C)[C@H]2[C@H](CC(=O)N3Cc4ccccc4C[C@H]3CO)O[C@@]3(C(=O)N(Cc4cccc(I)c4)c4ccccc43)[C@@H]2C)cc1`: the z-score in [1] was -0.779; in assay [2], -1.08 (inactive); in [3] it was -2.22 (inactive); in assay [5] it was 1.13 (inactive); in assay [6] it was 1.55 (inactive); in [7], 0.517 (inactive). Also, the z-score was -0.152 (inactive) in [8]; -1.59 in assay [9]; -2.37 in assay [13]; -2.66 (inactive) in assay [14]; -1.22 (inactive) in assay [15]; -0.541 (inactive) in [16]. Besides, the composite z-score in assay [4] is -1.01 (inactive); in [10] it was -0.157; in assay [11], -0.276 (inactive); in [12] it was 0.287.

For `COC(=O)[C@@]1(Cc2ccc(F)cc2)[C@H]2c3cc(C(=O)N(C)C)n(CCCNc4ccc(C(F)(F)F)cc4Cl)c3C[C@H]2CN1C(=O)c1ccccc1`, the z-score is -0.591 in [1]; 1.28 (inactive) in assay [2]; -1.98 (inactive) in [3]; 0.439 (inactive) in [5]; 0.482 (inactive) in assay [6]; -0.0949 (inactive) in [7]. For the same molecule, the z-score in assay [8] is 0.29 (inactive); in assay [9], -3.88; in assay [13], -1.39; in assay [14], -0.925 (inactive); in [15] it was 0.456 (inactive); in [16], -0.225 (inactive). Also, the composite z-score is -0.0269 (inactive) in [4], 0.143 in assay [10], 0.915 (inactive) in assay [11] and 0.557 in assay [12].

In the case of `[N-]=[N+]=NCc1ccccc1[C@H]1OC(c2ccc(OCCCO)cc2)=N[C@@]1(Cc1ccccc1)C(=O)O`, the z-score in assay [1] was 1.31; in assay [2] it was -3.06 (inactive); in [3], -0.967 (inactive); in assay [5], -0.0862 (inactive); in [6] it was 0.816 (inactive); in [7] it was -1.13 (inactive). The z-score in assay [8] is -0.835 (inactive); in [9], 0.273; in assay [13] it was 0.45; in assay [14] it was -5.05 (inactive); in [15], -0.594 (inactive); in assay [16] it was -1.1 (inactive). For the same molecule, the composite z-score is -0.055 (inactive) in [4], -0.205 in [10], 0.419 (inactive) in [11] and 0.652 in [12].

For `CC(C)NC(=O)[C@@]1(c2ccc([N+](=O)[O-])cc2)CC(=O)N(C(C)C)[C@@H]1c1ccc(CO)cc1`, the z-score is -0.864 in assay [1]; 0.347 (inactive) in assay [2]; -0.972 (inactive) in [3]; 1.13 (inactive) in assay [5]; -1.58 (inactive) in [6]; 0.423 (inactive) in assay [7]. The z-score in assay [8] was 1.17 (inactive); in assay [9], -0.792; in [13] it was 0.468; in [14], -2 (inactive); in assay [15], -0.403 (inactive); in assay [16], -0.102 (inactive). For the same molecule, the composite z-score is -1.53 (inactive) in assay [4], -0.369 in assay [10], 0.508 (inactive) in assay [11] and 0.316 in assay [12].

Take `CCCC[C@@H]1C[C@H]1[C@@H](NC(=O)c1ccccc1)c1ccc(-c2ccccc2)cc1`: the z-score in assay [1] is -2.26; in assay [2], -0.552 (inactive); in [3] it was -2.24 (inactive); in assay [5], 0.122 (inactive); in assay [6], 0.219 (inactive); in assay [7] it was -0.499 (inactive). In addition, the z-score is -0.293 (inactive) in assay [8]; -3.64 in assay [9]; -0.0371 in assay [13]; -3.63 (inactive) in [14]; -0.0528 (inactive) in assay [15]; 0.215 (inactive) in assay [16]. Moreover, the composite z-score in assay [4] is -0.297 (inactive); in [10] it was 1.14; in assay [11], 0.397 (inactive); in [12] it was -0.0572.
